From PubChem BioAssay (NCATS)
“And” between values parts separate entries of the source, which are not always exact repeats. Equal values may be shown once. Results filed as inconclusive are left out. The source made the active and inactive calls. Unless noted, the call rests on the fitted dose curve; in most records, active means well fitted curve in the direction sought with a large enough effect; inconclusive means small, poorly fitted or top-dose-only effect, or another doubt; inactive means no such curve, though single readings can be large; an effect the other way counts as inactive or inconclusive.

How the values were obtained:
[1] = Cell Viability - Renal Proximal Tubule (AID 545); conditions: renal proximal tubule cells viability, primary cells of rat origin; at 91.7 µM (top of the series);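 further: cells exposed to compound for 40 hours; nearly all actives have a fitted effect of over 40% in size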
Summary of the method: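 Rat kidney proximal tubule cells, freshly isolated; 1000 cells/well, 5 hr settle, compound 40 hr 37 °C. CellTiter-Glo 20 min RT, luminescence read. AC50 by standard Hill fit.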

[2] = Cellular Toxicity (caspase-3) Jurkat (AID 655); conditions: Jurkat caspase-3 activation, luminescence, DMSO = 0%, tamoxifen = 100%; at 92.2 µM (top of the series);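 further: cells exposed to compound for 16 h at 37 °C before reading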
Summary of the method: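 Luminescent caspase-3/7 readout (aminoluciferin substrate cleavage) in human T-cell leukemia Jurkat cells after 16 hr compound exposure. Concentration-response normalized to DMSO and 100 uM tamoxifen; AC50 by standard Hill equation.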

[3] = Cell Viability - LYMP2-001 (AID 921); further: nearly all actives have a fitted effect of over 70% in size; further: potency means the concentration at half of the fitted maximal effect
Summary of the method: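 CellTiter-Glo luminescence (intracellular ATP) after 24 hr compound exposure at 37 C, 2500 lymphoblastoid cells/well in complete medium. AC50 fitted with standard Hill equation; tetraoctylammonium bromide positive control.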

[4] = Cell Viability - LYMP1-003 - Assay at 24 hr (AID 963); further: potency means the concentration at half of the fitted maximal effect
Summary of the method: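 Concentration-response qHTS: ATP loss measured by CellTiter-Glo luminescence after 24 h compound exposure at 37 C. Cells were LYMP1-003 human lymphoblastoid, 2500 per well. AC50 derived via standard Hill equation modeling.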

[5] = Cell Viability - LYMP2-004 (AID 966); further: nearly all actives have a fitted effect of over 65% in size; further: potency means the concentration at half of the fitted maximal effect;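 on activity change, negative = cytotoxicity: plate controls were DMSO only for no effect and tetraoctylammonium bromide control for full effect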
Summary of the method: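 AC50 values come from Hill modelling of concentration-dependent loss of intracellular ATP, measured by CellTiter-Glo luminescence. Human LYMP2-004 lymphoblastoid cells (2500/well) were exposed to compound for 24 h at 37 C.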

[6] = Cell Viability - LYMP2-005 (AID 967); further: potency means the concentration at half of the fitted maximal effect
Summary of the method: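 Steps: seed 2500 LYMP2-005 cells/well, incubate 5 h at 37 C, add compound, incubate 24 h at 37 C, add CellTiter-Glo, wait 30 min at RT, read luminescence. Concentration-response data fitted to Hill equation for AC50.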

[7] = Cell Viability - LYMP2-019 (AID 973); further: nearly all actives have a fitted effect of over 55% in size; further: potency means the concentration at half of the fitted maximal effect;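 on activity change, negative = cytotoxicity: 0% = DMSO alone and full effect = 92 µM tetraoctylammonium bromide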
Summary of the method: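 AC50 values come from Hill-equation fits of luminescent intracellular ATP (CellTiter-Glo, 30 min, room temperature) following 24 h compound exposure at 37 C. Cells: LYMP2-019 lymphoblastoid line, 2500 per well, in complete culture medium.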

[8] = Cell Viability - LYMP2-021 (AID 974); further: nearly all actives have a fitted effect of over 55% in size; further: potency means the concentration at half of the fitted maximal effect; on activity change, negative = cytotoxicity: on the % scale 0 is the no-effect control and ±100 the full control effect
Summary of the method: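 AC50 values come from Hill-equation fits to CellTiter-Glo luminescence (ATP content), read after 24 hour compound exposure at 37 C of 2500 LYMP2-021 lymphoblastoid cells/well; tetraoctylammonium bromide as positive control.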

[9] = Cell Viability - LYMP2-023 (AID 975); further: nearly all actives have a fitted effect of over 55% in size; further: potency means the concentration at half of the fitted maximal effect;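 on activity change, negative = cytotoxicity: cellular ATP measured by luciferase luminescence as viability proxy; plate controls were DMSO only for no effect and 92 µM tetraoctylammonium bromide control for full effect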
Summary of the method: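 Intracellular ATP, read by CellTiter-Glo luminescence, reports viability after 24 hr compound exposure at 37 C. 2500 lymphoblastoid cells/well (LYMP2-023) seeded 5 hr beforehand; Hill fits give AC50; positive control tetraoctylammonium bromide.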

[10] = Cell Viability - LYMP2-025 (AID 976); further: potency means the concentration at half of the fitted maximal effect;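 on activity change, negative = cytotoxicity: plate controls were DMSO only for no effect and tetraoctylammonium bromide control for full effect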
Summary of the method: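 Cytotoxicity read as loss of intracellular ATP (luciferase luminescence) after 24 h compound treatment at 37 C. Uses LYMP2-025 lymphoblastoid cells in 1536-well format; Hill-equation modelling gives AC50; tetraoctylammonium bromide as positive control.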

[11] = Cell Viability - LYMP2-002 (AID 977); further: potency means the concentration at half of the fitted maximal effect
Summary of the method: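 Human lymphoblastoid cells, 2500/well, complete medium; 5 h 37 C settle; compound 24 h 37 C; CellTiter-Glo, 30 min RT; luminescence. Decrease in ATP = cytotoxicity; AC50 via Hill equation.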

[12] = Cell Viability - LYMP2-006 (AID 978); further: nearly all actives have a fitted effect of over 60% in size; further: potency means the concentration at half of the fitted maximal effect; on activity change, negative = cytotoxicity: on the % scale 0 is the no-effect control and ±100 the full control effect
Summary of the method: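 qHTS, 1536-well; 2500 cells/well, 5 hr 37 C; cpd 24 hr 37 C; CellTiter-Glo 30 min RT; luminescence. Tetraoctylammonium bromide pos. ctrl. AC50 via Hill eqn.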

[13] = Cell Viability - LYMP2-014 (AID 983); further: nearly all actives have a fitted effect of over 50% in size; further: potency means the concentration at half of the fitted maximal effect;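 on activity change, negative = cytotoxicity: plate controls were DMSO only for no effect and 92 µM tetraoctylammonium bromide for full effect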
Summary of the method: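 Intracellular ATP loss, read by luciferase luminescence, measures acute cytotoxicity after 24 h compound exposure of lymphoblastoid LYMP2-014 cells (2500/well, 37 C). Concentration-response data fitted to the Hill equation for AC50.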

[14] = Cell Viability - LYMP2-016 (AID 984); further: nearly all actives have a fitted effect of over 55% in size; further: potency means the concentration at half of the fitted maximal effect
Summary of the method: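 qHTS, 1536-well: 2500 LYMP2-016 cells/well, 5 hr 37 C, compound added, 24 hr 37 C, CellTiter-Glo 30 min RT, luminescence. Tetraoctylammonium bromide positive control. AC50 via Hill fit.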

[15] = Cell Viability - LYMP2-026 (AID 989); further: nearly all actives have a fitted effect of over 50% in size; further: potency means the concentration at half of the fitted maximal effect
Summary of the method: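 Cytotoxicity read as ATP-dependent luminescence (CellTiter-Glo, 30 min room temperature) after 24 h compound treatment at 37 C. LYMP2-026 lymphoblastoid line seeded at 2500 cells/well; AC50 derived by standard Hill equation.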

[16] = Cell Viability - LYMP1-002 - Assay at 24 hr (AID 993); further: potency means the concentration at half of the fitted maximal effect
Summary of the method: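 qHTS cytotoxicity at 24 h: CellTiter-Glo ATP luminescence in lymphoblastoid line LYMP1-002 incubated with compound at 37 °C. Concentration-response modeled with the Hill equation for AC50; tetraoctylammonium bromide served as positive control.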

[17] = biological target: Retinoic acid receptor RXR-alpha (Homo sapiens) (UniProt P19793); experiment: qHTS assay for small molecule antagonists of retinoid X receptor alpha signaling (AID 588546; active means well fitted inhibition curve with a large enough effect in the signal ratio, with a control signal flat, not every such curve was filed as active; the % refers to the signal ratio;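 further: cells stimulated with 9-cis-retinoic acid as agonist; on the % scale 0 is the no-effect control and ±100 the full control effect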); conditions: HEK293T RXRa-UAS-bla, beta-lactamase ratio, antagonist mode
Retinoic acid receptor RXR-alpha (Homo sapiens), sequence (P19793 whole entry, looked up): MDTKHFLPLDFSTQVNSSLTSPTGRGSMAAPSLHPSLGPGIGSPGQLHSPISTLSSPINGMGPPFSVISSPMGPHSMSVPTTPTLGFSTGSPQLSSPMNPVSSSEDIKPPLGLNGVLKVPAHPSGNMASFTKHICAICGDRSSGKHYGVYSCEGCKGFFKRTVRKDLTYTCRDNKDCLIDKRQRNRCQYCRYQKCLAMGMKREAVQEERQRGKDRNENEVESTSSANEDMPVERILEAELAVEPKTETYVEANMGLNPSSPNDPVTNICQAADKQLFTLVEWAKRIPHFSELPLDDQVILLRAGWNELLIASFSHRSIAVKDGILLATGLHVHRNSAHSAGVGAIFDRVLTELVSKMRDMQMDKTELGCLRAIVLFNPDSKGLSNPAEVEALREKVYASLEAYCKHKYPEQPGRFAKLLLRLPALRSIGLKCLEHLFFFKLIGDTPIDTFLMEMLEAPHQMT
Summary of the method: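 Beta-lactamase reporter inhibition, read as CCF4 fluorescence ratio (ex 405, em 460/530 nm) after 2 h at RT. HEK293T UAS-bla cells, 2500/well, were stimulated with 9-cis-RA at 500 or 100 nM final alongside test compound for 18 h at 37 C.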

[18] = biological target: Voltage-gated inwardly rectifying potassium channel KCNH2 (Homo sapiens) (UniProt Q12809); experiment: qHTS Assay for Small Molecule Inhibitors of the Human hERG Channel Activity (AID 588834);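 further: top concentration of the series differs between compounds; on the % scale 0 is the no-effect control and ±100 the full control effect; lower thallium flux fluorescence means stronger hERG block; nearly all actives have a fitted effect of over 50% in size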
Voltage-gated inwardly rectifying potassium channel KCNH2 (Homo sapiens), sequence (Q12809 whole entry, looked up): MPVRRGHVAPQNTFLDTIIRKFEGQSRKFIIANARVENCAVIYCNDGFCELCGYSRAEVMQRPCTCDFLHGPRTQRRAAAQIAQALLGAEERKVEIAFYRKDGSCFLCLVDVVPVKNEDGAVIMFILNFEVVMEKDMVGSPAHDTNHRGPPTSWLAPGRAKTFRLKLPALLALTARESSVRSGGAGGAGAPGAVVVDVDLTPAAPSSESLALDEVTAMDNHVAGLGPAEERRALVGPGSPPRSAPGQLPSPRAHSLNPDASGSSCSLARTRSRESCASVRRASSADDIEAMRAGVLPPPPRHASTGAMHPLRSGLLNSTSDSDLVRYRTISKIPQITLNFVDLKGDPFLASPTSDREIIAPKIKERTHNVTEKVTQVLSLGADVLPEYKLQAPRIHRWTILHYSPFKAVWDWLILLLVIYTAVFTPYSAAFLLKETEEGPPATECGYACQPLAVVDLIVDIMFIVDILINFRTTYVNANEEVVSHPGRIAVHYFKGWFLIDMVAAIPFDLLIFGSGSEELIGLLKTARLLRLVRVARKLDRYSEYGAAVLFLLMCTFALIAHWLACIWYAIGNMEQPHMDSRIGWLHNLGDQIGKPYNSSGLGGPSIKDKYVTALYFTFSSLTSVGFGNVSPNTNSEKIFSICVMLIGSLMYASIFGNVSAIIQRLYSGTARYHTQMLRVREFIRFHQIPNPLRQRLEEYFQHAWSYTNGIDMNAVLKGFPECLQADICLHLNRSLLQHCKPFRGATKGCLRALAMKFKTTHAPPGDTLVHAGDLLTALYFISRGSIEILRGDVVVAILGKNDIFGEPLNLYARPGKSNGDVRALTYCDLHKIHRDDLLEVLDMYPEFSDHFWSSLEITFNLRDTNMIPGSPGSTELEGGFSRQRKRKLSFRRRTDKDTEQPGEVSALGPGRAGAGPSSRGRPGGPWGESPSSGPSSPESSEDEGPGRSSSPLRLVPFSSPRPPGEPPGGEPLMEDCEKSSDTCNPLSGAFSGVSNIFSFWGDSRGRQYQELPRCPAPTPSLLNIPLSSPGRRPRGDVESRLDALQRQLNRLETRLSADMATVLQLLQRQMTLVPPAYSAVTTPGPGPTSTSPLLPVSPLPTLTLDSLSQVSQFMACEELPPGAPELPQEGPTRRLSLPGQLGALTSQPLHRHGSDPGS
Summary of the method: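 Thallium-flux (FluxOR) read-out on FDSS: fluorescence read 10 s before and 2 min after stimulation buffer. hERG-BacMam-transduced U2OS cells, compound exposure about 10 min. AC50 by standard Hill equation.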

[19] = qHTS assay for small molecule agonists of the antioxidant response element (ARE) signaling pathway measured by Nrf2-dependant transcriptional activity - cell viability counter screen (AID 720653; active means well fitted curve in the direction sought with a large enough effect in the repeat runs; an effect the other way counts as inactive or inconclusive; further: on the % scale 0 is the no-effect control and ±100 the full control effect); conditions: ARE-bla HepG2 viability, CellTiter-Glo ATP luminescence, 16 h; max response: hits give low values
Summary of the method: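 ARE-bla HepG2 cells treated with compounds for 16 h at 37C; this counter screen measures viability as intracellular ATP by CellTiter-Glo luminescence after 30 min at room temperature.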

[20] = biological target: Thyroid hormone receptor beta (Homo sapiens) (UniProt P10828); experiment: qHTS assay for small molecule agonists of thyroid hormone receptor beta signaling (AID 588545; calls by dose curve;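 further: 0% = DMSO only and 100% = 10 nM T3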)
Thyroid hormone receptor beta (Homo sapiens), sequence (P10828 whole entry, looked up): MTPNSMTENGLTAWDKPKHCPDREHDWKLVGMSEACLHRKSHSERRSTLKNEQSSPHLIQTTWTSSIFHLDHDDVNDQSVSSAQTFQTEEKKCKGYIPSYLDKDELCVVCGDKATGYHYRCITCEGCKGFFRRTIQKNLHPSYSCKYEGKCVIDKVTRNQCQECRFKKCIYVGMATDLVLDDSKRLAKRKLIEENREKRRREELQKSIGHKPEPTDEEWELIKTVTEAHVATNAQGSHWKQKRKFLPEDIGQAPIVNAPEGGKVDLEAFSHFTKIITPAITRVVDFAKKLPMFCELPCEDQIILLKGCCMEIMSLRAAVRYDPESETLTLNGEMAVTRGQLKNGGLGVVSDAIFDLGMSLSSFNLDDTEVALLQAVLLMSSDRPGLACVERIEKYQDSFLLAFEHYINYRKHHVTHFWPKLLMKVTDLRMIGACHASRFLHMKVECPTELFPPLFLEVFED
Summary of the method: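 TR-UAS-bla-GripTite HEK 293 cells in medium with 2% charcoal/dextran FBS, 0.1 mM NEAA and 1 mM sodium pyruvate were treated with titrated compounds for 18 hrs at 37 C. Beta-lactamase reporter was read with CCF4 dye (ex 405, em 460/530 nm); EC50 from Hill fits.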

c1ccc2c(c1)c1cccc3ccc4cccc2c4c31
inactive: activity change, negative = cytotoxicity [1] -12.3% | caspase-3 activation [2] 0.0871% | Potency [3] | Potency [4] | Potency [5] | Potency [6] | Potency [7] | Potency [8] | Potency [9] | Potency [10] | Potency [11] | Potency [12] | Potency [13] | Potency [14] | Potency [15] | Potency [16] | max response [17] -6.5% and -1.07% | Potency [18] | max response [19] -0.0817% and -5.96%

Cc1ccc(N)c([N+](=O)[O-])c1
inactive: activity change, negative = cytotoxicity [1] 4.17% | caspase-3 activation [2] -0.471% | Potency [3] | Potency [4] | Potency [5] | Potency [6] | Potency [7] | Potency [8] | Potency [9] | Potency [10] | Potency [11] | Potency [12] | Potency [13] | Potency [14] | Potency [15] | Potency [16] | outcome [20] | max response [17] -0.0872% and -10.2% | Potency [18] | max response [19] -14.8% and -1.11%

C=Cc1ccccc1Cl
inactive: activity change, negative = cytotoxicity [1] -4.37% | caspase-3 activation [2] -1.24% | Potency [3] | Potency [4] | Potency [5] | Potency [6] | Potency [7] | Potency [8] | Potency [9] | Potency [10] | Potency [11] | Potency [12] | Potency [13] | Potency [14] | Potency [15] | Potency [16] | outcome [20] | max response [17] -6.96% | Potency [18] | max response [19] -2.6%

O=C1c2ccccc2C(=O)C1c1ccc2ccccc2n1
active: Potency [12] 39.8 µM
inactive: activity change, negative = cytotoxicity [1] -13.3% | caspase-3 activation [2] -10.4% | Potency [3] | Potency [4] | Potency [5] | Potency [6] | Potency [7] | Potency [8] | Potency [9] | Potency [10] | Potency [11] | Potency [13] | Potency [14] | Potency [15] | Potency [16] | outcome [20] | max response [17] -20% | Potency [18]

Clc1cc(Cl)c(Cl)cc1Cl
inactive: activity change, negative = cytotoxicity [1] -8.1% | caspase-3 activation [2] 2.8% | Potency [3] | Potency [4] | Potency [5] | Potency [6] | Potency [7] | Potency [8] | Potency [9] | Potency [10] | Potency [11] | Potency [12] | Potency [13] | Potency [14] | Potency [15] | Potency [16] | outcome [20] | max response [17] 6.25% and -33.5% | Potency [18] | max response [19] 2.91% and 4.61%

S=C1NC=NC2N=CNC12 (stereo not drawn)
inactive: caspase-3 activation [2] 20.1% | Potency [3] | Potency [6] | Potency [11] | Potency [12] | Potency [14] | outcome [20] | max response [17] -10.4% | Potency [18]

CN(C)CCCCCCN(C)C
inactive: activity change, negative = cytotoxicity [1] -0.404% | caspase-3 activation [2] -2.92% | Potency [3] | Potency [4] | Potency [5] | Potency [6] | Potency [7] | Potency [8] | Potency [9] | Potency [10] | Potency [11] | Potency [12] | Potency [13] | Potency [14] | Potency [15] | Potency [16] | outcome [20] | max response [17] 23.1% | max response [19] 1.08%

CN(C)C=O
inactive: activity change, negative = cytotoxicity [1] -1.87% and 6.39% | caspase-3 activation [2] 2.75% and 2.81% | Potency [3] | Potency [4] | Potency [5] | Potency [6] | Potency [7] | Potency [8] | Potency [9] | Potency [10] | Potency [11] | Potency [12] | Potency [13] | Potency [14] | Potency [15] | Potency [16] | outcome [20] | max response [17] 8.45% and -9.56% | Potency [18] | max response [19] -6.03% and 8.83% and -4.93%

C=CC(=O)OCCOCCOCCOCCOC(=O)C=C
active: activity change, negative = cytotoxicity [1] -95.5% and -108% | Potency [3] 15.8 µM | Potency [4] 31.6 µM and 39.8 µM | Potency [5] 7.94 µM and 12.6 µM | Potency [6] 10 µM and 15.8 µM | Potency [7] 25.1 µM and 31.6 µM | Potency [8] 15.8 µM | Potency [9] 25.1 µM and 31.6 µM | Potency [10] 25.1 µM | Potency [11] 15.8 µM and 25.1 µM | Potency [12] 25.1 µM | Potency [13] 20 µM and 25.1 µM | Potency [14] 20 µM and 15.8 µM | Potency [15] 15.8 µM and 20 µM | Potency [16] 25.1 µM
inactive: outcome [20] | Potency [18] | max response [19] -13%

CCCCCCCCO
inactive: activity change, negative = cytotoxicity [1] -1.75% | caspase-3 activation [2] -0.397% | Potency [3] | Potency [4] | Potency [5] | Potency [7] | Potency [8] | Potency [9] | Potency [10] | Potency [11] | Potency [12] | Potency [13] | Potency [14] | Potency [15] | Potency [16] | outcome [20] | max response [17] 1.87% and 1.57% and -7.12% | Potency [18] | max response [19] -1.13% and 11.2% and -1.97%
